The record followed here is PubChem BioAssay (Tox21).

Each structure is given as a SMILES string. Results filed as inconclusive are left out. A number with no mark means an inactive call. Calls of active or inactive are those of the source. Calls follow the shape of the dose curve; as a rule, active = well fitted curve in the direction sought with a large enough effect in the repeat runs; inconclusive = weak or mixed curves; inactive = no such curve, though single readings can be large; an effect the other way counts as inactive or inconclusive.

Test [1] can be described thus: qHTS RealTime-Glo MT Cell Viability Assay in HepG2 cells - 40 hour (AID 1224870). Also: nearly all actives have a fitted effect of over 50% in size. Also: potency is read from the fitted curve at half-maximal effect. Summed up: (§1)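 Real-time viability: cells seeded at 600 per well together with NanoLuc and cell-permeant prosubstrate, compounds added after 5 h incubation. Luminescence tracked at 0, 8, 16, 24, 32 and 40 h of exposure.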
(In qHTS, concentration-response curves come from the screen itself.)

A short description of test [2]: A CellTox Green Cytotoxicity Assay to monitor cytotoxicity in HEK293 cells - 40 hour (AID 1224871). Also: nearly all actives have a fitted effect of over 45% in size. Summed up:
(§2)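 Homogeneous no-lysis format: HEK293 cell suspension mixed with CellTox Green reagent, seeded, incubated 5 h at 37 C/5% CO2, then dosed by pintool with compound in DMSO.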

A short description of test [3]: qHTS RealTime-Glo MT Cell Viability Assay in HEK293 cells - 16 hour (AID 1224872). Also: top concentration of the series differs between compounds; nearly all actives have a fitted effect of over 50% in size. The method, boiled down: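 Reads taken at 0, 8, 16, 24, 32 and 40 h from the same wells. HEK293 cells (600/well) carried RealTime-Glo reagents from seeding, with compound added after a 5 h settle at 37 C.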
Test [4] in a line: qHTS RealTime-Glo MT Cell Viability Assay in HepG2 cells - 8 hour (AID 1224873). Also: nearly all actives have a fitted effect of over 55% in size. The method, boiled down: as §1
Test [5] in a line: qHTS RealTime-Glo MT Cell Viability Assay in HEK293 cells - 40 hour (AID 1224874). Also: nearly all actives have a fitted effect of over 50% in size. Particulars: RealTime-Glo luminescence; max response: hits give low values. Summed up: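 Measured as luminescence from the same continuously cultured HEK293 wells at successive time points (0, 8, 16, 24, 32, 40 h) after compound addition. Reagent present from seeding; dosing at 5 h; incubation 37 C.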

Test [6] is described as follows: A CellTox Green Cytotoxicity Assay to monitor cytotoxicity in HepG2 cells - 16 hour (AID 1224876). Also: nearly all actives have a fitted effect of over 45% in size. Summed up: (§3)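 Fluorescent DNA-binding dye, 600 HepG2 cells/well, 5 h preincubation then compound in DMSO; same plates read at 0–40 h, 37 C.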
Test [7] can be described thus: qHTS RealTime-Glo MT Cell Viability Assay in HepG2 cells - 32 hour (AID 1224877). Also: nearly all actives have a fitted effect of over 55% in size. Also: potency is read from the fitted curve at half-maximal effect. The method, boiled down: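 HepG2 suspension premixed with RealTime-Glo reagents is plated at 600 cells per well and left 5 h at 37 C/5% CO2. Compounds in DMSO then go in, and bioluminescence reflecting viable cell number is recorded over 40 h.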
Test [8] in a line: A CellTox Green Cytotoxicity Assay to monitor cytotoxicity in HepG2 cells - 24 hour (AID 1224878). Also: nearly all actives have a fitted effect of over 45% in size. The method, boiled down:
as §3

Test [9] in a line: A CellTox Green Cytotoxicity Assay to monitor cytotoxicity in HepG2 cells - 40 hour (AID 1224879). Also: nearly all actives have a fitted effect of over 40% in size. The method, boiled down: as §3
The nature of test [10]: A CellTox Green Cytotoxicity Assay to monitor cytotoxicity in HEK293 cells - 24 hour (AID 1224875). Also: series mostly up to about 77 µM; nearly all actives have a fitted effect of over 45% in size. The method, boiled down: as §2
% is scaled to controls: 0 for no effect and ±100 for the full control effect.

With `CO[Si](CCCNCCC[Si](OC)(OC)OC)(OC)OC`, the Potency entry in test [1], in test [2], in test [3], in test [6], in test [7] and in test [8] was “inactive” in each case. In addition, the Potency result in [9] is “inactive”. Besides, in test [4], the call was inactive. The max response in [5] is 5.67%.

Take `Nc1cc(C(Cl)=C(Cl)Cl)c(S(N)(=O)=O)cc1S(N)(=O)=O`: the Potency entry in test [1], in [2], in test [3], in test [10], in test [6] and in test [8] was “inactive” each time. Besides, the Potency entry in test [9] is “inactive”. In addition, the outcome in test [4] was inactive. Besides, the max response in test [5] was -0.745%.

Turning to `NCC[C@H](O)C(=O)N[C@@H]1C[C@H](N)[C@@H](O[C@H]2O[C@H](CN)[C@@H](O)[C@H](O)[C@H]2O)[C@H](O)[C@H]1O[C@H]1O[C@H](CO)[C@@H](O)[C@H](N)[C@H]1O`, the activity change, negative = cytotoxic in [1] is -0.912% [at 0.29 µM]; in test [7], -1.54% [at 0.29 µM]. In addition, the cytotoxicity increase in test [2] was -3.46% [at 0.29 µM]; in test [6] it was -3.16% [at 0.29 µM]; in [9], -4.11% [at 0.29 µM]. Also, in test [3], the activity change, negative = cytotoxicity is -0.0333% [at 0.29 µM]. Besides, the viability change, negative = cytotoxic in test [4] was -0.5% [at 0.29 µM]. Also, the max response in test [5] was 5.14%. Besides, in test [8], the cytotoxicity is -1.2% [at 0.29 µM].

Regarding `CCCCCN(CCCCC)C(=O)C(CCC(=O)O)NC(=O)c1ccc(Cl)c(Cl)c1` (stereo not drawn), the Potency entry in [1], in [2], in test [3], in [6], in test [7] and in test [8] was “inactive” throughout. Also, the Potency entry in [9] is “inactive”. Also, the compound was called inactive in test [4]. In addition, in test [5], the max response is -6.43%.

For `C=C(C)C(=O)NCCCN(C)C`, the Potency result in test [1], in test [2], in test [3], in test [6], in test [7] and in test [9] was “inactive” throughout. Moreover, the outcome in [4] was inactive. The max response in test [5] was 9.44%.

As for `CN(C)C(=O)Nc1ccccc1`, the Potency entry in test [1], in test [2], in test [3], in [10], in test [6] and in test [9] was “inactive” each time. For the same compound, in [4], the call was inactive. Moreover, the max response in test [5] is 1.06%.

Consider `CCn1cc(C(=O)O)c(=O)c2cc(F)c(N3CCN(C)CC3)cc21`, for which the activity change, negative = cytotoxic in [1] is 1.6% [at 15.8 µM]; in [7], 1.05% [at 15.8 µM]. Further, the cytotoxicity increase in test [2] is -12.2% [at 15.8 µM]; in test [6], -8.46% [at 15.8 µM]; in test [9] it was -14.4% [at 15.8 µM]. The activity change, negative = cytotoxicity in [3] was 4.51% [at 15.8 µM]. For the same compound, the viability change, negative = cytotoxic in test [4] was 2.21% [at 15.8 µM]. The max response in test [5] is -1.49%. Moreover, the cytotoxicity in [8] was -13.3% [at 15.8 µM].

`NS(=O)(=O)c1cc2c(cc1Cl)NC(CSCc1ccccc1)=NS2(=O)=O`: the Potency entry in [1], in [2], in [3], in [6], in test [7] and in test [9] was “inactive” each time. In test [4], the result was inactive. The max response in [5] was -0.803%.

For the compound `Cc1ccccc1C(=O)O`, the Potency entry in [1], in test [2], in test [10] and in test [6] was “inactive” each time. The call in [4] was inactive. For the same compound, the max response in test [5] was -0.805%.

Consider `CCC(C)(C)C1CCC(OC)CC1` (stereo not drawn), for which the Potency result in [1], in test [2], in [10], in test [6], in [7] and in test [8] was “inactive” throughout. For the same compound, in test [9], the Potency result was “inactive”. Moreover, the call in [4] was inactive. Besides, in test [5], the max response was 21.9%.

Turning to `C=C(C)[C@@H]1CCC2=CC(=O)C[C@@H](C)[C@]2(C)C1`, the Potency entry in test [1], in test [2], in [3] and in test [7] was “inactive” each time. The compound was classed as inactive in test [4]. Moreover, in test [5], the max response was 3.58%.

`COc1ccc(N=[N+]([O-])c2ccc(OC)cc2)cc1`: the Potency entry in test [1], in test [2], in test [3], in test [6], in test [7] and in test [8] was “inactive” throughout. Further, the Potency result in test [9] was “inactive”. In addition, the compound was called inactive in test [4].

For the compound `COC(=O)[C@H]1[C@H]2C[C@@H]3c4[nH]c5cc(OC)ccc5c4CCN3C[C@H]2C[C@@H](OC(=O)COc2ccc(OC)cc2)[C@@H]1OC`, the Potency result in test [1], in test [2], in test [10], in test [6], in test [7] and in test [8] was “inactive” in each case. The Potency entry in test [9] was “inactive”. In [4], the compound was called inactive. Moreover, the max response in [5] was 6.2%.

For `CCCCCC[C@@H](CCC)C(=O)O`, the Potency result in [1], in [2], in test [10], in test [6], in test [7] and in test [8] was “inactive” in each case. For the same compound, the Potency entry in test [9] is “inactive”. Moreover, the outcome in test [4] was inactive. For the same compound, the max response in [5] is 13.8%.

As to `CCCCCCCCCCCCI`, the figures for the Potency in [1] and in [7] were 22 µM (active) and 24.7 µM (active), respectively. The Potency result in test [2], in [10], in test [6], in test [8] and in test [9] was “inactive” each time. Also, in test [4], the compound was classed as inactive. The max response in test [5] is -9.8%.

With `COC(=O)CCCC(=O)O`, the Potency result in test [1], in test [2], in test [10], in test [6], in test [7] and in test [8] was “inactive” in each case. Further, in test [9], the Potency entry was “inactive”. Besides, the result in test [4] was inactive. Moreover, in [5], the max response is 10.9%.

For `COc1ccc(COC=O)cc1`, the Potency result in test [1], in test [2], in test [3], in test [6], in test [7] and in test [8] was “inactive” each time. Further, the Potency result in test [9] was “inactive”. Moreover, the outcome in test [4] was inactive.

`O=c1[nH]c(=O)n([C@H]2O[C@H](CO)[C@@H](O)[C@@H]2O)cc1/C=C\Br`: the Potency result in test [1], in test [2], in [10], in test [6], in [7] and in [8] was “inactive” throughout. The Potency entry in [9] was “inactive”. Moreover, the compound was called inactive in [4]. The max response in test [5] is 3.79%.

Regarding `CCCCCCOC(=O)c1ccccc1O`, the Potency entry in [1], in [2], in [10], in [6], in [7] and in test [8] was “inactive” throughout. The Potency result in [9] was “inactive”. The outcome in test [4] was inactive. The max response in test [5] was -8.04%.

`C[C@H](O)C(=O)Nc1c(I)c(C(=O)NC(CO)CO)c(I)c(C(=O)NC(CO)CO)c1I`: the Potency result in test [1], in test [2], in test [10], in test [6], in [7] and in test [8] was “inactive” throughout. In [9], the Potency entry is “inactive”. In addition, in test [4], the outcome was inactive. Further, the max response in test [5] is 4.24%.

As to `CCOC(=O)Nc1ccc2c(c1)N(C(=O)CCN1CCOCC1)c1ccccc1S2`, the Potency result in test [1], in [2], in test [10], in test [6], in test [7] and in test [8] was “inactive” throughout. Moreover, the Potency entry in test [9] is “inactive”. The call in test [4] was inactive. Moreover, the max response in test [5] is -6.68%.

In the case of `N[C@@H](CS)C(=O)O`, the Potency result in test [1], in [2], in [10], in test [6], in test [7] and in test [8] was “inactive” each time. In addition, the Potency entry in test [9] was “inactive”. In addition, the call in test [4] was inactive. Also, the max response in [5] was 9.81%.

As for `Cc1c(C)n(CCN(C)C)c2ccc(C(=O)OCCN(C)C)cc12`, the Potency entry in [1], in test [2], in [3], in test [6] and in test [9] was “inactive” each time. Also, in test [4], the compound was classed as inactive.
